Cruzain Triton = inhibitors of Trypanosoma cruzi cruzain with detergent; P25779; purified cruzain, Z-FR-AMC fluorescence, 0.01% Triton; Potency, µM, for the others: max response, negative = inhibition, actives largely listed as inhibitors; 200,000 tested, 0.43% active; AID 1478;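 note: plate controls were neutral wells for no effect and buffer without enzyme for full effect; nearly all actives have a fitted effect of over 40% in size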
Target sequence (P25779 123-467 limits assumed): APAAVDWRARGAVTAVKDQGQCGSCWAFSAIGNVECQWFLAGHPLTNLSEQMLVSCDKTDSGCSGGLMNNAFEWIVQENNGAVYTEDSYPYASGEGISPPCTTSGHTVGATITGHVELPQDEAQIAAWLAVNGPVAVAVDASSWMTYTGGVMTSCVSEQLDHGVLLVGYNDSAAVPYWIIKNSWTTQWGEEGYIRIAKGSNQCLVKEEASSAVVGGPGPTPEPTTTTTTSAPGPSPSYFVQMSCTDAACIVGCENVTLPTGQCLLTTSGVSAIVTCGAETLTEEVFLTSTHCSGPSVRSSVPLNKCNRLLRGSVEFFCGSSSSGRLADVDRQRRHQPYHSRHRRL
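Read-out: AMC fluorescence (360 nm excitation, 450 nm emission), four reads over 2 min, first-to-third difference used. Conditions: cruzain 1.5 nM, Z-FR-AMC 2 uM, pH 5.5 acetate, 5 mM DTT, 0.01% Triton X-100.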
Cruzain inh noDet = blocks cruzain activity in detergent-free assay; AID 1476; 200,000 tested, 2.3% active; Potency, µM, for inactives: max response, negative = inhibition, usual class: inhibitors; purified cruzain, Z-FR-AMC fluorescence, no detergent; P25779;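 note: plate controls were enzyme without inhibitor for no effect and buffer without enzyme for full effect; nearly all actives have a fitted effect of over 40% in size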
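Detergent-free condition (0.00005% Triton X-100) in acetate buffer pH 5.5 with DTT. 1.5 nM enzyme and compound were pre-mixed 15 min, then 2 uM Z-FR-AMC substrate added; reaction progress from fluorescence change between first and third reads (60 s).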
* hit, by the source's call; ? = inconclusive; ! = not confirmed by another sample. A selection: hits, their analogues and other compounds. The true share with any hit is near 2.5%. Calls come from the whole dose curve; as a rule, active = well fitted curve in the direction sought with a large enough effect; inconclusive = small, poorly fitted or top-dose-only effect, or another doubt; inactive = no such curve, though single readings can be large; an effect the other way counts as inactive or inconclusive. Potency is the fitted concentration of half-maximal effect.

SMILES | Cruzain Triton | Cruzain inh noDet
COc1ccccc1OCCCSc1nc(-c2ccc(C(C)(C)C)cc2)nc2cc(=O)[nH]n12 | -21% | -19%
Cc1ccc(N2C(=O)C3C(C(=O)c4ccccc4)=NN(c4ccccc4)C3C2=O)cc1 (configuration not stated) | -7% | 16µM*
CCC(=O)N1c2ccc(C)cc2C2=NNC(=S)NC21O (configuration not stated) | ? | 0.63µM*
O=C(COc1ccc(/C=N/NC(=O)c2ccccc2)cc1)Nc1ccc([N+](=O)[O-])cc1 | 2% | 13µM*
Cc1cccc(C)c1OCC(=O)Nc1cccc(-c2nnc(-c3ccccc3)o2)c1 | 4% | ?
COc1ccc(-c2cccc(-c3cc(=O)oc4ccc(C(C)(C)C)cc34)c2)cc1 | 0% | 35µM*
CCCn1c(-c2ccc(F)cc2)nc2c(NCCCN(CCO)CCO)nc(C)nc21 | 3% | -7%
CCOC(=O)CC(=O)CSc1nc2c(c(-c3cccs3)c1C#N)CCC2 | -8% | -6%
COc1ccc(C)cc1NC(=O)C(OC(=O)CNC(=O)c1cc(C)cc(C)c1)c1ccccc1 (configuration not stated) | 8.9µM* | 20µM*
CCc1ccc(OCc2nnc(SCC(=O)Nc3cccc(C(=O)N4CCOCC4)c3)o2)cc1 | -3% | ?
O=C(c1ccc2c(c1)N(Cc1ccc(F)cc1)C(=O)c1ccccc1S2=O)N1CCC(Cc2ccccc2)CC1 (configuration not stated) | -1% | -21%
O=C(NC1CCCCC1)c1ccccc1NC(=S)NC(=O)C1CCC1 | 2% | -12%
O=C(CCCCCn1c(=O)c2sccc2n(Cc2ccc(Cl)cc2)c1=O)NCc1ccc2c(c1)OCO2 | -2% | 10%
Cc1ccc(C(c2nnnn2C2CCCC2)N2CCc3ccccc32)cc1 (configuration not stated) | -6% | 32µM*
COC(=O)c1c(NC(=O)Nc2ccc(Cl)cc2)sc(C)c1C | 0% | 25µM*!
CC(C)C=O | -3% | -3%
CCCCc1cc(=O)oc2c(CN3CCCC3)c(O)c(Cl)cc12 | 28µM* | ?
Cc1ccccc1-c1nc(Nc2ccncc2)c2ccccc2n1 | 0% | 16%
COc1cccc(Nc2nc(-c3sc(NC(=O)c4ccccc4)nc3C)cs2)c1 | 1% | ?
CC(C)c1ccc(C2CC(=O)N3CN(C)CSC3=C2C#N)cc1 (configuration not stated) | 1% | -4%
Cc1ccc2c(c1)c(N=NC(N)=S)c(O)n2Cc1ccccc1 | ? | 2.5µM*
COc1ccc(C)cc1Nc1cc(C)nc(C)n1 | -2% | -6%
O=C(NCc1cccc(F)c1)C1CCN(c2nc3ccccc3nc2C(F)(F)F)CC1 | 3% | -12%
Cc1cccc(NC(=O)CN2C(=O)C(c3ccc(F)cc3)=NC23CCCCCC3)c1C | -7% | -3%
CCN(C(=O)c1cn(CC)c(=O)c2cc(OC)c(OC)cc12)c1ccc(C)c(C)c1 | -2% | 14%
SMILES | Cruzain Triton | Cruzain inh noDet
COc1ccc(N(C(=O)c2cccc(C)c2)S(=O)(=O)c2ccc(Cl)cc2)cc1 | -3% | -30%
CC1CCN(C(=O)CSc2nnc(NC(=O)Nc3ccccc3)s2)CC1 | -3% | -2%
O=C(NNS(=O)(=O)c1ccccc1)c1cc2cc3ccccc3nc2s1 | -7% | -7%
O=C(c1cc2cc3ccc(Cl)cc3nc2o1)N1CCN(c2cccc(Cl)c2)CC1 | 0% | -1%
CCS(=O)(=O)N1Cc2ccccc2CC1C(=O)Nc1nc2c(C)cccc2s1 (configuration not stated) | -12% | 25µM*
CN1C[C@H](C(=O)N[C@@]2(C)O[C@@]3(O)[C@H]4CCCN4C(=O)[C@@H](Cc4ccccc4)N3C2=O)C=C2c3cccc4[nH]cc(c34)C[C@@H]21 | 2% | -12%
COc1cccc2c1Oc1ncccc1N(c1ccc(C(=O)NCc3ccccc3Cl)s1)C2 | -25% | 25µM*
COc1ccccc1-c1noc(CCCC(=O)Nc2cc(C)ccc2C)n1 | -1% | -2%
Cc1nnc(SCc2nc3ccccc3[nH]2)s1 | -2% | -1%
COc1ccc(C)cc1NC(=O)C(OC(=O)CNC(=O)c1ccc(Oc2ccccc2)cc1)c1ccccc1 (configuration not stated) | -19% | ?
CCOCCc1nn2c(=O)cc(COC(=O)c3ccco3)nc2s1 | -1% | 5%
C=Cn1ccnc1P(=S)(c1ccc(N(C)C)cc1)c1nccn1C=C | 0% | ?
N#CC(=C(\N)Sc1ccccc1N)/C(C#N)=C(/N)Sc1ccccc1N | -6% | -24%
O=C1C2CCCN2c2ccc(S(=O)(=O)N3CCOCC3)cc2N1Cc1cccc(C(F)(F)F)c1 (configuration not stated) | -4% | 8%
Cc1nc(/N=C(\N)NC(=O)N2c3ccccc3Sc3ccccc32)nc2ccccc12 | -4% | 7.9µM*
O=C(CSc1oc(-c2ccco2)nc1S(=O)(=O)c1ccc(Cl)cc1)c1ccc(Cl)cc1 | -6% | 25µM*
COC(=O)c1cc(-c2ccccc2)sc1NC(=O)CN1C(=O)c2ccccc2C1=O | -3% | 25µM*
COc1ccc(OC)c(NC(=S)N(CCc2c(C)[nH]c3ccc(C)cc23)Cc2cccs2)c1 | -2% | 25µM*
CCCCCOc1ccc(C(=O)N(Cc2ccccc2)C2CCS(=O)(=O)C2)cc1 (configuration not stated) | -4% | ?
CCOC(=O)c1nn(-c2ccc(OC)cc2)c(=O)c2c(N)scc12 | -14% | 6%
Nc1cc(OC(=O)c2ccco2)nn1S(=O)(=O)c1ccc(F)cc1 | 25µM* | 20µM*
COc1cccc(N2CCN(CC(=O)NCc3cccs3)CC2)c1 | 1% | -3%
CCSC1=C(C#N)C(c2cccs2)C(C(=O)OC)=C(C)N1 (configuration not stated) | -2% | -11%
Oc1c(C=Nc2cccc3cccnc23)sc2ccccc12 | -5% | -3%
Cc1cc(NC(=O)COC(=O)C(Cc2ccccc2)NC(=O)c2ccco2)no1 (configuration not stated) | 28µM* | 25µM*
SMILES | Cruzain Triton | Cruzain inh noDet
O=C(NN1C(=O)c2cc(Br)ccc2NC1c1cc(Br)cc(Br)c1O)c1ccncc1 (configuration not stated) | -10% | 10µM*
COc1ccccc1Nc1nc(-c2sc(NC(=O)c3cccc(Cl)c3)nc2C)cs1 | 11% | 7.9µM*
COC(=O)C1=NN(c2ccccc2)C2(S1)S/C(=C\c1ccccc1)C(=O)N2c1ccccc1 (configuration not stated) | 2% | 10µM*
COc1ccc(-n2c(C)cc(-c3csc(N)n3)c2C)cc1 | -2% | 20µM*
O=C(Nc1ncc(Cc2ccccc2Cl)s1)c1ccc2c(c1)CC(c1ccccc1)OC2=O (configuration not stated) | -2% | 32µM*
C=C1c2ccccc2O[C@H](C(=O)OCC)[C@@H]1CCC(C)C (tested in a mixture with another compound) | -2% | 7%
CCOc1ccc(N2C(=O)C3C(c4ccccc4)=NN(c4ccccc4)C3C2=O)cc1 (configuration not stated) | -20% | 20µM*
O=C(/C=C/c1cccc(Cl)c1)Nn1c(-c2cccs2)nc2ccccc2c1=O | -5% | 13µM*
CC(=O)c1cccc(NC(=O)C(OC(=O)c2cccs2)c2ccccc2)c1 (configuration not stated) | -6% | 32µM*
O=C(Nc1ccccc1N1CCCCC1)c1ccc(-c2cccc(Cl)c2)o1 | -2% | -3%
O=C1N[C@@]2(CN3CCC2CC3)C(=O)N1CN(Cc1ccccc1)c1ccccc1 | 0% | -5%
CCOC(=O)C1CCCN(c2ncnc3c2cnn3-c2ccc(C)c(Cl)c2)C1 (configuration not stated) | 1% | -8%
O=[N+]([O-])c1ccc(N2CCN(S(=O)(=O)c3ccc(Cl)c(Cl)c3)CC2)cc1NCCN1CCOCC1 | -5% | 6%
Cc1ccc(CN2C(=O)C3CCCN3c3ccc(C#N)cc32)cc1 (configuration not stated) | 0% | 10µM*
